The sample as a whole holds a higher share of hits than the screen did.
Artemis inh – inhibitors of human Artemis endonuclease activity. inhibition, % at 10 µM. Q96SD1. recombinant Artemis, quenched FAM hairpin cleavage fluorescence. 0.78% of 30,000 active;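 active means at 10 µM dose, at least 30% inhibition, measured as corrected fluorescence normalized to stimulator and neutral control wells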
Active calls of the source: *.

SMILES	Artemis inh
CSc1nc(N(CCO)CCO)c2sc3nc(-c4ccco4)c4c(c3c2n1)CCC4	46*
Cc1nn(-c2ccccc2)c(C)c1/C=N\NS(=O)(=O)c1ccc(Cl)cc1	1
O=C(O)C(=O)/C(=C\c1cccc2ccccc12)c1ccc2ccccc2n1	30*
CCOC(=O)N1CCN(C(=O)c2ccc(N3C(=O)c4ccccc4C3=O)cc2)CC1	-7
C=CCn1cnc2scc(-c3ccc(C)cc3)c2c1=O	6
CCSC1=N/C(=C\c2ccc(-c3ccccc3[N+](=O)[O-])o2)C(=O)S1	34*
Nc1ccc(-c2ccc(N)cc2C(F)(F)F)c(C(F)(F)F)c1	1
O=C(N/N=C/c1ccc([N+](=O)[O-])o1)c1cc(-c2cccc(Br)c2)nc2ccccc12	39*
Cc1ccc(C(=O)CCNc2ccc(Cl)cc2)o1	-7
O=C(Cc1cn2ccsc2n1)Nc1nc2c(s1)CN(Cc1ccccc1)CC2	57*
CCOC(=O)Cc1cc(=O)n2[nH]c(C)c(-c3ccc(OC)cc3)c2n1	5
O=C(NC1CCCCCCC1)NC1CCCCC1	-4
COc1ccc(O)c(/C=N/NC(=O)CSc2nnc(C)n2-c2ccccc2)c1	0
COCc1cc(=O)n2[nH]c(-c3ccsc3-n3c(C)ccc3C)cc2n1	24
CN(C)/C=N/C(=S)Nc1ccc(Br)cc1F	3
O=[N+]([O-])c1cccc(/C=C/c2nc3ccc([N+](=O)[O-])cc3[nH]2)c1	12
Cc1nc(SCC(=O)N2CCc3ccccc32)n[nH]1	0
O=c1[nH]c2cc3c(cc2cc1CN(Cc1ccccc1)Cc1nnnn1Cc1ccco1)OCCO3	27
N#Cc1c(N)n(CCNC(=O)c2ccc(Cl)cc2)c2nc3ccccc3nc12	0
COc1ccccc1NC(=O)Cn1nc(-c2ccc(Cl)cc2)c2ccccc2c1=O	-9
O=C(Nc1ccccc1C(=O)OCC(=O)N1CCc2ccccc2C1)c1ccco1	8
Nc1c(C(O)(C(F)(F)F)C(F)(F)F)cc(C(O)(C(F)(F)F)C(F)(F)F)c2ccccc12	3
NS(=O)(=O)c1ccc(CCNc2ncnc3c2c(-c2ccccc2)cn3-c2ccc(F)cc2)cc1	8
Cc1ccc(C(=O)CCC(=O)Nc2cccc(C(F)(F)F)c2)cc1	2
CCC(CC)c1nnc(NC(=O)c2c(C)nn(Cc3ccccc3Cl)c2C)s1	5
SMILES	Artemis inh
O=C(O)c1cc2ccc3ccccc3c2oc1=O	-5
COc1ccc(CNC(=O)c2ccc(=O)oc2)cc1OC	0
CCOC1(OCC)N=C(N)C2(C#N)C(c3ccc(NC(C)=O)cc3)C12C#N (centres undefined)	7
Cc1cc(Cl)ccc1OCCCC(=O)NO	63*
CCCOC(=S)Nc1ccccc1	1
O=C(NN=C1CCCC1)C(=O)Nc1cccc(C(F)(F)F)c1	-7
CN(C)c1ccc(/C=N/NC(=O)CN(c2cccc(Cl)c2)S(C)(=O)=O)cc1Br	14
Cc1[nH]n(-c2ccccc2)c(=O)c1C(C[N+](=O)[O-])c1ccc(Br)cc1 (centres undefined)	34*
COC(=O)CN(C(=O)CSc1nnc(-c2cccc(OC)c2)o1)c1ccc(OC)cc1	34*
Cc1ccc(C(=O)N2CCN(c3ccc([N+](=O)[O-])c(NCc4ccco4)c3)CC2)cc1	31*
O=C1c2ccccc2C(=O)c2c1cccc2N1CCOCC1	4
COc1ccc(C(=O)c2ccc(Cl)cc2)cc1	-2
CC(C)Oc1cccc(C(=O)NC(=S)Nc2cccc(C(F)(F)F)c2)c1	0
Cc1cccc(C(=O)N2CCN(c3ccc([N+](=O)[O-])c(N4CCOCC4)c3)CC2)c1	2
CCCCOc1ccc(NC(=O)CN2CCN(C(=O)OCC)CC2)cc1	0
CC(=O)Nc1cc2c(cc1NC(=O)Cn1nc(-c3ccc4c(c3)OCCO4)ccc1=O)OCCO2	10
COc1ccccc1Nc1nc(C)cc(C)c1C(N)=O	-1
OCCN(CCO)CC(O)COCCC12CC3CC(CC(C3)C1)C2 (centres undefined)	-11
COc1cc(C(=O)Nc2ccc(S(=O)(=O)Nc3cc(C)on3)cc2)cc(OC)c1OC	-7
CNc1nc(Cl)nc(NC(C)(C)C)n1	0
COc1cc(C2Nc3ccc4ncccc4c3C3=C2C(=O)CCC3)ccc1O (centres undefined)	6
CCOC(=O)C1CCCN(Cc2nc(N)nc(Nc3ccc(Cl)cc3)n2)C1 (centres undefined)	34*
O=C(N/N=C\c1ccc(-c2ccccc2[N+](=O)[O-])o1)C1COc2cc3ccccc3cc2O1 (centres undefined)	36*
COc1cccc(-c2csc(NC(C)=O)n2)c1	-5
COc1cc(-n2ccnc2SC)c(Cl)cc1Cl	52*
SMILES	Artemis inh
O=C1c2ccccc2C(=O)N1CSc1nnc2c3ccccc3n(CCc3ccccc3)c2n1	7
CC(C)C(=O)Nc1ccc(N2CCCC2)cc1	8
N#Cc1ccccc1Cn1cc(C#N)c2ccccc21	10
CCOC(=O)c1c(NC(=O)CSc2nnc3c(n2)[nH]c2ccccc23)sc2c1CCN(C)C2	42*
O=S(=O)(c1ccc2nc(-c3ccco3)c(-c3ccco3)nc2c1)N1CCOCC1	28
Fc1ccccc1Cc1nnc2n1N=C(c1ccc(Cl)cc1)CS2	2
COc1ccc(C(=O)c2c(C(F)(F)F)oc3c2C(=O)c2ccccc2C3=O)cc1	28
C(/C=C/c1ccco1)=N/N1CCN(c2ccccc2)CC1	0
COc1ccc(Cn2c(CCCO)nc3ccccc32)cc1OC	-12
N#Cc1c(N2CCCC2)nc(N)c2c(N)nc(N3CCCC3)cc12	67*
Cc1ccc(C(=O)Nc2nc3nc(-c4ccccc4)cc(=O)n3[nH]2)cc1	3
Cc1cc(Cl)ccc1OCCCC(=O)NCC1CCCO1 (centres undefined)	4
Cc1cc(NC(=O)Cn2c(C)nc3ccccc3c2=O)ccc1Br	-8
O=C(N/N=C/c1cccs1)c1cc(-c2ccc3ccccc3c2)n[nH]1	34*
CCn1c(NN)nc2sc3c(c2c1=O)CCC3	1
Cc1cc(C)cc(COn2ccnc2)c1	4
O/N=C\c1cccn1-c1ccc(Br)cc1	9
COc1ccc(OC)c(/C=N/NC(=O)CC2C(=O)NN=C2C)c1 (centres undefined)	-12
COc1cccc(OC)c1-c1nn2c(-c3cc(-c4ccccc4)n[nH]3)nnc2s1	80*
Cc1ccccc1NC(=O)Cc1nc(CSc2nnc(-c3ccc4c(c3)OCO4)o2)cs1	4
CCOC(=O)c1ccc2c(c1)nc(SCc1cn3ccsc3n1)n2CC	1
CC(C)(C)c1ccc(OCCNC(=O)c2ncn[nH]2)cc1	2
O=C(c1ccccc1)c1nn(-c2ccc(Cl)cc2)c(=O)cc1C(F)(F)F	1
CC(=O)OCCCCON1C(=O)c2ccccc2C1=O	6
CCCC(C)NC(=O)c1cc(Cl)ccc1OC (centres undefined)	-1
SMILES	Artemis inh
O=S(=O)(Cc1ccc(Cl)cc1)c1ccccc1-c1nnc(-c2ccc(Cl)cc2)o1	3
COc1ccccc1NC(=O)COc1ccc(CO)cc1Cl	-1
Brc1ccc(-c2cnnc(N3CCCC3)n2)cc1	-12
c1ccc(-c2cn3nc4c(nc3n2)CCCC4)cc1	34*
Nc1ccc2oc(=O)c3ccccc3c2c1	3
O=C(NCc1ccco1)Nc1ccc2nsnc2c1	9
CCOC(=O)c1cnn(-c2ccccc2)c1-n1cccc1C(=O)C(=O)Nc1ccc(OC)cc1	1
Cc1ccc(C(=O)c2cn[nH]c2-c2ccccc2O)cc1	-1
Cn1nc(C(=O)Nc2cccc(C(F)(F)F)c2)ccc1=O	3
